Bioassay records from PubChem.
S2 tox – Viability Counterscreen for Primary qHTS for Inhibitors of ATXN expression | hit rate 0.49% among 400,000 | AID 651635, 2014 | Potency, µM (highest dose often 56.7 µM), hits mostly cytotoxic | S2 cells (HEK-293 line with an ATXN2-luciferase reporter) viability, CellTiter-Fluor protease fluorescence, 24 h; also: nearly all actives have a fitted effect of over 40% in size
DT40 TDP1 CPT – qHTS for Inhibitors of human tyrosyl-DNA phosphodiesterase 1 (TDP1): qHTS in cells in presence of CPT; chicken DT40 Tdp1-/-;hTDP1 cells + 20 nM CPT, ATP luminescence, 48 h; Potency, µM (doses to about 46.2 µM), without a hit: at the top dose activity change, negative = growth inhibition, most hits filed as inhibitors; hit rate 12% among 420,000; AID 686979, 2013; also: % is scaled to controls: 0 for no effect and ±100 for the full control effect; nearly all actives have a fitted effect of over 55% in size
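Chicken DT40 Tdp1-/- cells stably complemented with human TDP1 were seeded at 400 cells/well in medium containing 20 nM camptothecin, exposed to pin-transferred compounds, and grown at 37 °C for at least 48 hr. Viability was read as ATP luminescence.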
HepG2 viability – qHTS for Inhibitors of TGF-b: Cytotox Counterscreen; HepG2 CAGA-GFP viability, ATP luminescence, 18 h; Potency, µM (top dose mostly 46.1 µM), for the others: at the top dose activity change, negative = cytotoxicity, actives largely listed as cytotoxic; hit rate 0.76% among 410,000; AID 588856, 2011
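CellTiter-Glo luminescence gave cytotoxicity after 18 hours at 37 degrees C. The cells were HepG2 CAGA-GFP in 1% FBS DMEM, stimulated with 500 pg/mL TGF-beta after compound addition. %Activity was normalised to no-cell wells (complete cell-killing) and DMSO (no toxicity), and curves were fitted and classified.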
ATXN2 expr inh – Primary qHTS for Inhibitors of ATXN expression; HEK-293 ATXN2-luciferase reporter, luminescence, 24 h; Potency, µM (titrated, usually from 57 µM), for the others: at the top dose activity change, negative = inhibition, most hits filed as inhibitors; hit rate 0.72% among 360,000; also: % is scaled to controls: 0 for no effect and ±100 for the full control effect; nearly all actives have a fitted effect of over 55% in size
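qHTS (up to 57 uM final) was run with 24 h compound exposure of reporter cells at 37 °C. Each well was multiplexed: SteadyGlo luminescence measured ATXN2-luciferase expression after a fluorogenic Gly-Phe-AFC viability readout (25 uM final).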
TGFb inhibitor – qHTS for Inhibitors of TGF-b; HepG2 CAGA-GFP TGF-b/SMAD3 reporter, GFP fluorescence, 18 h; TGF-beta stimulated, 500 pg/mL final; Potency, µM (titrated, usually from 46.1 µM), for the others: at the highest dose activity, negative = inhibition, most hits filed as inhibitors; hit rate 1.2% among 410,000; AID 588855, 2011; also: % is scaled to controls: 0 for no effect and ±100 for the full control effect; nearly all actives have a fitted effect of over 65% in size
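HEPG2 CAGA-GFP cells (1000/well, DMEM with 1% FBS) were pre-incubated 2 h at 37 degrees C, given compound by pin tool, then stimulated with TGF-beta at 500 pg/mL final for 18 h before per-cell GFP fluorescence imaging.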
DT40 TDP1 no CPT – qHTS for Inhibitors of human tyrosyl-DNA phosphodiesterase 1 (TDP1): qHTS in cells in absence of CPT; DT40 Tdp1-/- hTDP1 cells, no CPT, ATP luminescence, 48 h; Potency, µM (series often up to 46.2 µM), inactives show at the highest dose activity change, negative = growth inhibition, hits mostly inhibitors; hit rate 15% among 420,000; also: % is scaled to controls: 0 for no effect and ±100 for the full control effect; nearly all actives have a fitted effect of over 55% in size
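Seeded 400 DT40-hTDP1 cells/well (vehicle DMSO, no 20 nM CPT); pinned compounds; ≥48 hr at 37 °C; CellTiter-Glo luminescence as viability measure.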
Active calls of the source: *; i = inactive; u = inconclusive; x = not tested or not shown. Rows were chosen to be rich in hits. Some 17% of all compounds tested hit in one or more screens of this group. Calls follow the shape of the dose curve; as a rule, active = well fitted curve in the direction sought with a large enough effect; inconclusive = small, poorly fitted or top-dose-only effect, or another doubt; inactive = no such curve, though single readings can be large; an effect the other way counts as inactive or inconclusive. Potency is read from the fitted curve at half-maximal effect.

SMILES	S2 tox	DT40 TDP1 CPT	HepG2 viability	ATXN2 expr inh	TGFb inhibitor	DT40 TDP1 no CPT
C[C@H](CO)N1C[C@H](C)[C@@H](CN(C)CC2CCCCC2)Oc2c(NC(=O)Cc3ccccc3)cccc2C1=O	32µM*	15µM*	16µM*	u	16µM*	16µM*
CCOc1cc(N2CCOCC2)c(OCC)cc1NC(=O)COC(=O)CCOc1cc(C)ccc1C	i	u	-26%	-5%	-7%	23µM*
O=C(NCCC1=CCCCC1)c1[nH]c(C(F)(F)F)nc1-c1ccccc1	u	16µM*	-31%	-30%	u	u
C=CCOc1nc2c(c(=O)n(C)c(=O)n2C)n1Cc1ccccc1	i	26µM*	-11%	-11%	-12%	18µM*
COc1ccccc1NC(=O)COC(=O)c1c(C)nn(-c2ccccc2)c1C	i	18µM*	-33%	2%	-20%	18µM*
CCC(=O)Nc1ccccc1-c1nc2ccccc2n(CC(=O)c2ccc(Br)cc2)c1=O	x	4%	-5%	x	7%	-10%
CC(=O)c1ccccc1OCCCCN1CCCCC1	i	-4%	-13%	-2%	-2%	0%
CCC(=O)Nc1ccc(C(=O)Cn2ncc(Cl)c(Cl)c2=O)cc1	25µM*	5.2µM*	-123%	x	u	6.5µM*
CC(=O)Cn1c(N2CCC(Cc3ccccc3)CC2)nc2c1c(=O)[nH]c(=O)n2C	i	u	-5%	-12%	-1%	16µM*
CCn1c(SCC(=O)c2ccc(C)cc2)nnc1-c1ccncc1	i	-15%	-2%	3%	11%	-12%
O=C(NCCc1ccc(Cl)cc1)c1ccc2c(c1)N(Cc1c(F)cccc1Cl)C(=O)CS2	u	9.2µM*	-34%	-15%	u	2.6µM*
O=C(NCc1ccc(F)cc1)c1cc(C2CCCN(C(=O)C3CCCCC3)C2)on1 (stereo unspecified)	i	26µM*	0%	-6%	-4%	u
Cc1ccc2c(c1)[nH]c1c(N3CCN(Cc4ccccc4)CC3)ncnc12	x	5.8µM*	-70%	8.9µM*	11µM*	4.6µM*
Nc1c(C(=O)N/N=C/c2ccc(F)cc2)oc2nc(-c3ccccc3)cc(-c3ccco3)c12	x	23µM*	-53%	-32%	44%	10µM*
COc1cc(CC(NC(C)=O)C(=O)NC2CCN(C(=O)Nc3ccccc3C)CC2)cc(OC)c1 (stereo unspecified)	i	12%	8%	0%	2%	0%
O=C(COC(=O)c1ccccc1NCCO)NNC(=O)c1cccs1	i	-22%	-2%	6%	3%	u
CCc1nc2ccc(C(=O)Nc3ccc(NC(C)=O)cc3)cn2c1N(CCC(C)C)CCN(C)C	i	6%	-28%	4%	4%	-25%
COc1cc(/C=N\N=C2/SC(CC(=O)O)C(=O)N2c2ccc(O)cc2)ccc1O (stereo unspecified)	i	-2%	3%	-7%	7%	2%
Cc1ccccc1Cn1c(CN2CCC(C(=O)NCc3ccc(Cl)cc3)CC2)cc2ccccc21	u	u	-23%	9%	-14%	u
CCCCn1cc(S(=O)(=O)c2ccc(C)c(C)c2)c(=O)c2cc(F)c(N(CC)CC)cc21	x	7.3µM*	6%	x	-22%	8.2µM*
CCc1ccc(C2=NN(CCC(=O)NCCc3ccc(Cl)cc3)C(=O)CC2)cc1	x	u	-26%	x	u	u
Cc1ccc(S(=O)(=O)N2CCCCC2)cc1C(=O)OC(C)C(=O)NCC1CCCCC1 (stereo unspecified)	i	u	-18%	-18%	u	18µM*
COc1ccc(NC(=O)C2c3ccccc3OCC(=O)N2Cc2ccco2)cc1 (stereo unspecified)	i	1%	x	0%	x	-18%
COC(=O)[C@@]12C[C@@H](CC(=O)NCc3ccccc3)C(=O)N(Cc3ccccc3)C1=CCC(C)(C)C2	x	21µM*	x	x	x	u
